Screening results deposited in PubChem by several laboratories.
NALP1 yeast inh: inhibitors of NALP1 inflammasome in yeast. 280,000 tested, 0.61% active. S. cerevisiae NALP1/ASC/caspase-1 growth, X-gal OD620, 72 h. AID 2071. inhibition, % at 10 µM; in the data active means inhibition mostly above about 24%, no sharp cut-off; inactive means mostly below about 32%
HSF1 activator: increases HSF-1 driven luciferase reporter signal. NIH3T3-HGL HSF-1 luciferase reporter, MG132, 8 h; 100% = twice DMSO control signal. activation, % at 9 µM. 300,000 tested, 1.7% active. AID 504408;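 active means mean replicate activation of at least 50% with a set share of replicates each reaching 50%; inconclusive means only one of those two conditions met; inactive means mean below 50% and too few replicates reaching it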;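 further: 0% = median of the neutral control wells and 100% = twice that signal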
HSP90 inh: HSP90 refolding inhibition in rabbit reticulocyte lysate | 290,000 tested, 0.91% active | inhibition, % at 5.6 µM | luciferase refolding luminescence, 3 h;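 active means inhibition above the screen-wide mean plus 3 SD, computed separately per campaign, cut at about 16% in these data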;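 further: 0% = DMSO wells and 100% = 60 µM geldanamycin wells; inhibitors lower the luminescence because luciferase stays unfolded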
HSF1 inhib: HSF1 inhibition | NIH3T3-HGL HSE-luciferase, MG132-induced, luminescence 8 h; active compounds read low | activity change, negative = inhibition, % at 7.5 µM (by protocol) | 300,000 tested, 0.77% active;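 active means more than half of replicate wells show activity change below -50%, luminescence cut by over half; inconclusive means some wells, but at most half, below -50%; inactive means no replicate well below -50%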;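 further: luciferase reports HSF-1 transcriptional activity via heat shock element; 0% = median of DMSO wells and -100% = zero luminescence signal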
Hsp70 act: transcriptional activators of Hsp70. HeLa Hsp70 promoter luciferase reporter, luminescence; scaled: vehicle 0, proteasome-inhibitor control 100%. activation, % at 10 µM. 200,000 tested, 0.04% active;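 active means activation above the mean across all tested compounds plus 3 SD, cutoff set per campaign, cut at about 5.5% in these data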;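 further: 100% = MG132 at 30 µM as the positive control and 0% = DMSO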
pCIP destab: lowers stability of the mouse p/CIP coactivator protein; F442A p/CIP-EGFP cells, EGFP fluorescence, 16 h; 290,000 tested, 0.01% active; Q05BA5; decrease of EGFP signal, % at 10 µM;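 active means EGFP signal decrease of at least 30% at 10 µM or well 3 SD below plate mean, unless failing retest; inactive means the rest, including hits failing retest or dose response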
Target sequence (Q05BA5 1-1403): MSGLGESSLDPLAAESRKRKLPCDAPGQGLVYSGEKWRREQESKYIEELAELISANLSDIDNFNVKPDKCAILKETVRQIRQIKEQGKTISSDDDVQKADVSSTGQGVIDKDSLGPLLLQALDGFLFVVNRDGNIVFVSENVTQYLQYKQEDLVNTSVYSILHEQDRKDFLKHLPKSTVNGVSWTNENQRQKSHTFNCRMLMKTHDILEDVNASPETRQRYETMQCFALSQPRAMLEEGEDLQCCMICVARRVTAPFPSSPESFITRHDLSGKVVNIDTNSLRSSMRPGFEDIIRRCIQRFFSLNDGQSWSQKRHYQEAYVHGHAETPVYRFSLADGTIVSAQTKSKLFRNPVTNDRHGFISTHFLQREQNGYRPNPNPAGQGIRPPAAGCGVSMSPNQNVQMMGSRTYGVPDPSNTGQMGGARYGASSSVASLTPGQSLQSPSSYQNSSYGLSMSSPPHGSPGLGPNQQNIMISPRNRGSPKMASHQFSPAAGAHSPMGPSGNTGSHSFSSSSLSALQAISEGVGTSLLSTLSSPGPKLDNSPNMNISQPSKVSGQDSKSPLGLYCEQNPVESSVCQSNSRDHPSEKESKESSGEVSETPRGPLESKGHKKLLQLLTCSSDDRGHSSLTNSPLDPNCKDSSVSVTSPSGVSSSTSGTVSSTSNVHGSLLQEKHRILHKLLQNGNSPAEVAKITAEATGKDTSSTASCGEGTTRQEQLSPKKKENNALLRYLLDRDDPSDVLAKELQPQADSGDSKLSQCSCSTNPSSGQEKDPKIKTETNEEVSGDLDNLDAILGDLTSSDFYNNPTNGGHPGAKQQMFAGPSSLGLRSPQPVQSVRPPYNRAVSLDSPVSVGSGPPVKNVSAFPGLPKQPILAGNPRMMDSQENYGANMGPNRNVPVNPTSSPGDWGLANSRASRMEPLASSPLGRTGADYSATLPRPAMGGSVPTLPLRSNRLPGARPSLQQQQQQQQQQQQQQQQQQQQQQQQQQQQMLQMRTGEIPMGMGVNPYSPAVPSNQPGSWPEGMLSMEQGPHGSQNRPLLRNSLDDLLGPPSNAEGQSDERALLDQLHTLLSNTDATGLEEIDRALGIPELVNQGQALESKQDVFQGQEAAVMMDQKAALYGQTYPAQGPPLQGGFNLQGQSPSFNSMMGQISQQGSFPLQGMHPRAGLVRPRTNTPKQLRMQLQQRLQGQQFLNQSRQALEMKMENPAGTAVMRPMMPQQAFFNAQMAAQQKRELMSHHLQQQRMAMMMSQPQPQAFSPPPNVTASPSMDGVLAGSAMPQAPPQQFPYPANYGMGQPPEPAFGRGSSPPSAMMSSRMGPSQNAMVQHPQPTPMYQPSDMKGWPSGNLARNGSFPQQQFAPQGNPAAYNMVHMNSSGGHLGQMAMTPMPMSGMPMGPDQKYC
Starred values were filed as active, the others as inactive. A selection: hits, their analogues and other compounds. The true share with any hit is near 3.8%.

What do the screens show for `O=C(O)c1cn(-c2ccccc2)nc1C(=O)O`?
NALP1 yeast inh: 7.3; HSF1 activator: -6.3; HSP90 inh: 3.8; HSF1 inhib: -5.7; Hsp70 act: 0.0; pCIP destab: -10.1

How did CCN1/C(=C/C=C/C=C/c2sc3ccccc3[n+]2CC)Sc2ccccc21 do in these assays?
NALP1 yeast inh: 132.6*; HSF1 activator: -33.4; HSP90 inh: 3.5; HSF1 inhib: -5.8; Hsp70 act: -0.4; pCIP destab: -12.8

What do the screens show for `Cc1ccc(C(=O)N2CCN(c3ccc(NC(=O)COc4ccccc4C)cc3)CC2)cc1`?
NALP1 yeast inh: 1.0; HSF1 activator: 14.4; HSP90 inh: 4.9; HSF1 inhib: 7.1; Hsp70 act: -0.2; pCIP destab: 0.4

How did O=S(=O)(NCc1ccccn1)C(F)(F)F do in these assays?
NALP1 yeast inh: -0.4; HSF1 activator: 4.0; HSP90 inh: -6.0; HSF1 inhib: -2.4; pCIP destab: -1.2

Results for O=C(N/N=C/c1ccccc1[N+](=O)[O-])c1cccs1 ?
NALP1 yeast inh: 3.7; HSF1 activator: 60.6*; HSP90 inh: -2.3; HSF1 inhib: 38.6; pCIP destab: 0.1

Results for CC1=C(Sc2nc3ccccc3[nH]2)C(=O)NC(C)(C)C1 ?
NALP1 yeast inh: -7.6; HSF1 activator: 60.3*; HSP90 inh: 3.1; HSF1 inhib: 13.8; Hsp70 act: 0.0; pCIP destab: -48.7

What do the screens show for `c1ccc(Cc2nc3ccccc3o2)cc1`?
NALP1 yeast inh: -8.0; HSF1 activator: -83.8; HSP90 inh: 9.9; HSF1 inhib: -80.6*; Hsp70 act: -0.3; pCIP destab: 7.6

What do the screens show for `O=C(CCC(=O)c1cccs1)c1cccs1`?
NALP1 yeast inh: 2.8; HSF1 activator: 54.9*; HSP90 inh: 1.4; HSF1 inhib: 29.7; Hsp70 act: 0.3; pCIP destab: -3.7

What do the screens show for `CC(=O)c1c[nH]c(C(=O)NC2CCCCCC2)c1`?
NALP1 yeast inh: 5.9; HSF1 activator: -3.4; HSP90 inh: -2.9; HSF1 inhib: -3.4; pCIP destab: 0.4

What do the screens show for `Cc1cc(C(=O)Nc2cccc(O)c2)c(C)o1`?
NALP1 yeast inh: 35.1*; HSF1 activator: 4.8; HSP90 inh: 3.1; HSF1 inhib: 1.9; Hsp70 act: -0.3; pCIP destab: 29.6

Results for CCN1CCN(CCOc2cccc(Oc3ccccc3)c2)CC1 ?
NALP1 yeast inh: 10.1; HSF1 activator: 3.9; HSP90 inh: -2.7; HSF1 inhib: 2.2; Hsp70 act: -0.2; pCIP destab: -2.8

Results for CCN(CCCNC(=O)Cn1cc2c(n1)CCCC2)c1cccc(C)c1 ?
NALP1 yeast inh: 35.7; HSF1 activator: 59.1*; HSP90 inh: -2.1; HSF1 inhib: 44.9; Hsp70 act: -0.1; pCIP destab: 5.0

What do the screens show for `COc1cc(NC(=O)c2ccccc2Cl)ccc1NC(=O)c1ccco1`?
NALP1 yeast inh: 3.3; HSF1 activator: 71.2*; HSP90 inh: 3.2; HSF1 inhib: 54.7; Hsp70 act: 0.7; pCIP destab: -3.3

What do the screens show for `COc1cc(NC(=O)CSc2c3c(nc4ccccc24)CCC3)cc(OC)c1OC`?
NALP1 yeast inh: 19.1; HSF1 activator: 34.6; HSP90 inh: 0.3; HSF1 inhib: 31.3; Hsp70 act: -0.3; pCIP destab: -3.6

Results for O=S(=O)(NNC(=S)Nc1ccc(S(=O)(=O)Nc2ncccn2)cc1)c1ccc(Br)cc1 ?
NALP1 yeast inh: 3.1; HSF1 activator: 8.5; HSP90 inh: 1.5; HSF1 inhib: -2.8; pCIP destab: -18.6

Results for COc1ccc(C(=O)COc2ccccc2C#N)cc1 ?
HSF1 activator: 44.3; HSP90 inh: 0.1; HSF1 inhib: 20.6; pCIP destab: 0.7

How did CCc1nnc(NC(=O)/C=C/c2cccs2)s1 do in these assays?
NALP1 yeast inh: -10.8; HSF1 activator: 4.2; HSP90 inh: -1.4; HSF1 inhib: -2.8; Hsp70 act: -0.1; pCIP destab: -9.2

Results for O=C(N/N=C/C(Br)=C/c1ccccc1)c1cccs1 ?
NALP1 yeast inh: 3.9; HSF1 activator: 130.3*; HSP90 inh: -2.8; HSF1 inhib: 107.8; Hsp70 act: 0.8; pCIP destab: -15.0

What do the screens show for `C/C(=N/NC(=O)c1nnn(-c2nonc2N)c1-c1ccccc1)c1ccc2c(c1)OCO2`?
NALP1 yeast inh: 12.9; HSF1 activator: 16.7; HSP90 inh: -3.1; HSF1 inhib: 4.3; pCIP destab: -5.2

Results for COC(=O)c1cc(S(=O)(=O)C(C)C)c(S(C)=O)s1 (stereo not drawn) ?
NALP1 yeast inh: 0.5; HSF1 activator: 90.1*; HSP90 inh: 4.7; HSF1 inhib: 52.8; pCIP destab: -14.4

What do the screens show for `COc1ccc(/C=N/NC(=O)CC(=O)NCc2cccnc2)cc1[N+](=O)[O-]`?
NALP1 yeast inh: 0.2; HSF1 activator: 29.4; HSP90 inh: 3.1; HSF1 inhib: 2.3; pCIP destab: -10.8

What do the screens show for `CC1=NN(c2cccc(C(=O)O)c2)C(=O)/C1=C\C=C/c1ccccc1`?
NALP1 yeast inh: 39.1; HSF1 activator: 99.9*; HSP90 inh: -2.1; HSF1 inhib: 73.7; Hsp70 act: 0.2; pCIP destab: -26.4

Results for COCCNC(=O)c1noc2c1CCc1cc(OC)ccc1-2 ?
HSF1 activator: 77.4*; HSP90 inh: 2.6; HSF1 inhib: 47.1; Hsp70 act: 0.1; pCIP destab: 1.4

How did O=[N+]([O-])c1ccc(N/N=C/c2ccccc2O)cc1 do in these assays?
NALP1 yeast inh: -21.3; HSF1 activator: 72.7*; HSP90 inh: -9.0; HSF1 inhib: 69.8; pCIP destab: 1.0

What do the screens show for `O=C(CN(c1ccccc1Cl)S(=O)(=O)c1ccccc1)NCc1ccccc1`?
NALP1 yeast inh: -23.2; HSF1 activator: 7.5; HSP90 inh: 3.7; HSF1 inhib: 1.5; pCIP destab: -3.1

How did COc1cccc2[nH]c3c(N4CCc5ccccc5C4)ncnc3c12 do in these assays?
NALP1 yeast inh: 0.0; HSF1 activator: 59.9*; HSP90 inh: -3.7; HSF1 inhib: 42.6; pCIP destab: -12.4

What do the screens show for `COc1cccc(C(=O)Oc2ccc(/C=N/NC(=O)c3ccncc3)cc2OC)c1`?
NALP1 yeast inh: -22.0; HSF1 activator: 12.2; HSP90 inh: -1.8; HSF1 inhib: 5.2; pCIP destab: 5.1

How did Cc1[nH]n(-c2ccccc2)c(=S)c1C=Nc1cccc([N+](=O)[O-])c1 do in these assays?
NALP1 yeast inh: -3.5; HSF1 activator: -66.8; HSP90 inh: 0.8; HSF1 inhib: -59.5*; Hsp70 act: -0.2; pCIP destab: -4.8

What do the screens show for `CCN(C(=O)c1cc2c(=O)[nH]c3ccc(C)cc3c2s1)c1ccccc1C`?
HSF1 activator: 42.6; HSP90 inh: 2.0; HSF1 inhib: 13.4; pCIP destab: -9.3
